The first test concerns the target KCNMB2. Nature of the test: pooled miR-30 sensor sort-seq; sequence = guide strand. The conditions noted are these: shRNA.
TTTTATTGTCTCTTCTGTGTGG registered a sensor-assay potency score (higher = more potent) of 0.163.

Turning to TTTGTTAGGATAACACTCTTCT, the sensor-assay potency score (higher = more potent) is 0.649. Same read-out and setting: the figure for TAGGGAACTCATAACAGACTGC is -0.389; for TTATTGTCTCTTCTGTGTGGTA it is -0.319. Still for that read-out and setting: as for TTTTGTTAGGATAACACTCTTC, the figure is -0.026; as for TAGGATAACACTCTTCTGGTTT, 0.203; as for TTCCATGACAACATTCACCAGG, -0.0986. On the same count and under the same terms, the figure for TTAGGATAACACTCTTCTGGTT is -1.15.

For TTGATTTTTATTGTCTCTTCTG, the sensor-assay potency score (higher = more potent) was -0.466. The same measure, in the same setting: as for TAACACTCTTCTGGTTTCCTTC, the figure is -0.332; as for TTTATTGTCTCTTCTGTGTGGT, 0.74; as for TGTTAGGATAACACTCTTCTGG, -0.415.

For another test, the target named is KCNN2. The description is as above. The conditions noted are these: shRNA.
With TTAATTGATGAATAGCTTGCAG, the sensor-assay potency score (higher = more potent) amounted to 0.193. As to TTACACTTCTTAATTGATGAAT, the sensor-assay potency score (higher = more potent) was -0.837. The same measure, in the same setting: the figure for TAGCTTGCAGGAATTTTCGTTG is -0.466. On the same count and under the same terms, as for TTCTCGAAGTCTTCACTCCTTT, the figure is -0.431. On to ATGAACAACTGTATTTCCCTGG, for which the sensor-assay potency score (higher = more potent) stood at 0.818. Still for that read-out and setting: the figure for ATTGATATCAACCACATCGCTC is -0.533; for TAATTGATGAATAGCTTGCAGG it is -0.772; for TACTTTTGCATGATCTATCTTT it is -0.0765. The same measure, in the same setting: the figure for TTGTCGTAGCTCTCCATCTGAG is -1.04; for TTCTTAATTGATGAATAGCTTG it is -1.14; for TTAGACACCACGATCTCGGGGG it is 1.02.

TTGATGAATAGCTTGCAGGAAT gave a sensor-assay potency score (higher = more potent) of -0.859.

The target of a further test is KCNN3. The test is described as above. The settings on record: shRNA.
TAGGTCATGGCTATCCGCCAGT displayed a sensor-assay potency score (higher = more potent) of -0.594.

Turning to ATACATGACATTCTGCATCTTG, the sensor-assay potency score (higher = more potent) worked out at 0.37.

Sequence TTGTCGATCACGAAGAGCTGGA displayed a sensor-assay potency score (higher = more potent) of 0.137.

As to TAGATTAACCATGTTTCCCGAA, the sensor-assay potency score (higher = more potent) is -0.326. The same measure, in the same setting: the figure for TAAGTCATACATGACATTCTGC is 0.0328. TACATGACATTCTGCATCTTGG returned a sensor-assay potency score (higher = more potent) of -0.595.

In turn, TTCTCCAGGTCTTCGCTCCGGT came in with a sensor-assay potency score (higher = more potent) of -0.356. Same read-out and setting: the figure for TTGAAGTTGATCTTGTTGAGGG is 0.397; for TTGGTCACTCAGCTTCCTCTGT it is -0.263; for TTTGGCATGGTCAATCTTCTTT it is -0.404. Same read-out and setting: as for AAAGTTACTAGTTACGTCCTGC, the figure is 0.827. On the same count and under the same terms, the figure for TTCTTTAGCAGCTTTGTGTGTT is 0.0976.

Source of the values: the OligoGym collection.
Also: reference of the scale not given here.
